Screening results (PubChem BioAssay)
CYP2C19 activ = activators of human cytochrome P450 2C19; 96,000 tested, under 10 active; P33261; AID 1025; activation factor at 5 µM; recombinant CYP2C19, luciferin-H EGE luminescence; stronger effect = higher value; 0 = fully inhibited enzyme, 1 = untreated enzyme;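 active means activation factor of at least 2 at 5 µM in the primary screen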
Target sequence (P33261 whole entry, looked up): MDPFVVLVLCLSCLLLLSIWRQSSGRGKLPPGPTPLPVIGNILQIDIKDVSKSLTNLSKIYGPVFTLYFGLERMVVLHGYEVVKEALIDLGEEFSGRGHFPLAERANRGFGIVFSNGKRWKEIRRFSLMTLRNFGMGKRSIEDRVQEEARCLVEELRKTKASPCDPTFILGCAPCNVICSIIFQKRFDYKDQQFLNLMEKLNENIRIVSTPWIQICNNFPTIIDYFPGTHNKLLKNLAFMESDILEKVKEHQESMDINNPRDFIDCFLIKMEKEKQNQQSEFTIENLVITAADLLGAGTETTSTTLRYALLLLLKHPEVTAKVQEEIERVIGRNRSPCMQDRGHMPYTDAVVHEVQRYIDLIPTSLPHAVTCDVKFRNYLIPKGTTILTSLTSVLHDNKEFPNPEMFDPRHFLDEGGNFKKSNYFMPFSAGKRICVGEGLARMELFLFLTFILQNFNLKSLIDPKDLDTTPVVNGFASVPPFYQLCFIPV
CYP2C9 activ = CYP2C9 (human) activation; P11712; recombinant CYP2C9, luciferin-H conversion, luminescence; stronger effect = higher value; factor 1 = untreated enzyme, 0 = blocked; activation factor at 5 µM; 96,000 compounds, 1.4% hits; AID 1024;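 active means activation factor of 2 or more for CYP2C9 at a 5 µM dose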
CYP2C9 inh = blocks human cytochrome P450 2C9. P11712. 96,000 compounds, 20% hits. CYP2C9 Supersomes, luciferin-H conversion, luminescence. inhibition, % at 5 µM;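 active means blocking of liver enzyme CYP2C9 beyond about 50% at 5 µM, limit read from the data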
PostGolgi ctrl = yeast control strain growth, post-Golgi counter-screen | AID 738 | 98,000 compounds, 5% hits | inhibition, % at 10 µM | efflux-deficient yeast background strain, growth absorbance A615, 16 h
CYP2C19 inh = blocks human cytochrome P450 2C19; CYP2C19 Supersomes, luciferin-H EGE luminescence, 30 min; inhibition, % at 5 µM; P33261; AID 778; 96,000 compounds, 21% hits;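 active means CYP2C19 inhibition above a set limit at 5 µM in the primary screen, cut at about 50% in these data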
PostGolgi yeast = growth inhibition of a yeast mutant, post-Golgi transport screen | 98,000 compounds, 0.9% hits | inhibition, % at 10 µM | post-Golgi transport phenotypic cell assay;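 further: yeast cells grown in 1536-well plates; yeast grown about 18 h at 30C before absorbance read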
Large screens that a line does not name were inactive. This is a sample that favours compounds with a hit; in the whole collection about 32% have one here. Unless noted, no stated cut-off is given here; in the data, active means inhibition above about 30%; inactive means the rest.

CCOC(=O)Nc1ccc(C(N)=O)cc1	none
Cc1c(S(=O)(=O)N2CCN(C(=O)c3ccco3)CC2)c(=O)n(C)c(=O)n1C	none
CC(=O)c1cn(CC(=O)NCC2CCCO2)c2ccccc12 (configuration not stated)	none
O=C(NC1CCCCC1)C1CCCN(S(=O)(=O)c2cnc[nH]2)C1 (configuration not stated)	CYP2C19 inh 60.1
C=C(c1ccc(OC)cc1)c1ccc(OC)cc1	none
NC(=O)c1ccccc1NS(=O)(=O)c1cccs1	none
Cc1ccc(S(=O)(=O)NCC(=O)N(CC(=O)NCc2ccco2)Cc2ccc3c(c2)OCO3)cc1	none
CC(C)OC(=O)[C@H]1[C@H](c2ccc(Cl)cc2)[C@@](C#N)(C(N)=O)[C@@H]2C=CC(C(N)=O)=CN21	none
COc1ccc(S(=O)(=O)N(CC(=O)NC(C)C)Cc2ccccc2)cc1	CYP2C9 inh 50, CYP2C19 inh 52
CC1CCCC(NC(=O)CN(C)S(=O)(=O)c2cccc3cccnc23)C1C (configuration not stated)	CYP2C9 activ 2.1, CYP2C19 inh 59
Cc1ccc(C2CCN(C(=O)Nc3ccccc3)C2)cc1 (configuration not stated)	PostGolgi ctrl 42.1, CYP2C19 inh 60.5
CCOc1ccc(CCNC(=O)C2CCN(c3nn4c(=O)cc(C)nc4s3)CC2)cc1OCC	CYP2C9 inh 57, CYP2C19 inh 54
COC(=O)c1cn(CC(=O)NC2CCCCC2)c2ccccc12	none
CCCCOc1cc(=O)[nH]c(=O)[nH]1	none
COc1ccccc1NC(=O)C1=C(C)Nc2nnnn2C1c1ccncc1 (configuration not stated)	none
COc1ccccc1NC(=O)C(CC(C)C)NC(=O)C1CCCCC1 (configuration not stated)	CYP2C19 inh 51
CN(C)C(=O)NC(O)C(Cl)Cl (configuration not stated)	none
C=CCSc1nc(Oc2ccccc2)c2sccc2n1	CYP2C19 inh 54.0
COc1ccc(NC(=O)CC2C(=O)N(c3cccc(OC)c3)C(=O)N2C2CCCCC2)cc1 (configuration not stated)	none
Cc1nn(C(C)C(=O)NCCCc2ccccc2)c(=O)c2cc3occc3n12 (configuration not stated)	CYP2C9 inh 68.4, CYP2C19 inh 71.4
COc1ccccc1N1CCN(S(=O)(=O)CC23CCC(CC2=O)C3(C)C)CC1 (configuration not stated)	CYP2C19 inh 60
C=C1C(C(=O)N2CCOCC2)C1C(=O)N1CCOCC1 (configuration not stated)	none
O=c1oc2cc(Br)ccc2n1CSC1=NCCS1	none
CC(C)Cc1nnc(NC(=O)c2ccncc2)s1	CYP2C9 inh 95.7, CYP2C19 inh 91.8
CCOc1cc(C(=O)N2CCOCC2)ccc1OCc1ccccc1	none
CCCOC(=O)c1ccc(Oc2cn[nH]c2-c2ccc(OCC)cc2O)cc1	CYP2C9 inh 100.0, CYP2C19 inh 88.0
Cc1cccc(N2C(N)=C(C#N)C(C#N)(C#N)C2c2ccccc2)c1 (configuration not stated)	CYP2C9 inh 55
CCNc1nc(N)nc(Oc2ccc(OCCOc3ccccc3)nn2)n1	none
CCOc1ccc(-c2nnn(CC(=O)Nc3cc(OC)ccc3OC)n2)cc1OCC	none
O=C(COc1cccc2cccnc12)NCC(F)(F)F	none
Cc1cc2nc(-c3ccc(SCC(=O)N4CCOCC4)nc3)[nH]c2cc1C	none
CC(C)c1ccc(N(C(=O)c2csnn2)C(C(=O)NC(C)(C)C)c2ccncc2)cc1 (configuration not stated)	CYP2C19 inh 60
CCOC(=O)N1CCN(C(=O)Nc2ccc(Cl)cc2)CC1	PostGolgi ctrl 35.7
CC(=O)c1cccc(NC(=O)C2CC(c3ccc(F)cc3)=NO2)c1 (configuration not stated)	CYP2C19 inh 67.8
CCn1ncc(Br)c1C(=O)Nc1ccc(F)cc1F	none
COc1ccc2[nH]c(=O)c(CN(Cc3ccc(C)cc3)Cc3nnnn3CC3CCCO3)cc2c1 (configuration not stated)	CYP2C9 inh 84, CYP2C19 inh 60
Cc1nc(CC(=O)Nc2nc(-c3ccccc3)cs2)cs1	CYP2C19 inh 52
O=C(CCC(=O)c1cccs1)Nc1ccccc1F	CYP2C19 inh 52.2
CC(C)NC(=O)CN(C)S(=O)(=O)c1ccc(F)cc1	none
O=C(O)c1ccccc1Nc1ccccc1C(=O)O	none
Cc1ccc(S(=O)(=O)N(CC(O)CN2CCCCC2)c2ccccc2)cc1 (configuration not stated)	none
Cc1ccccc1NCCNc1ccccc1C	CYP2C19 inh 83
O=C(O)CSCCC(=O)Nc1ccc(F)cc1	none
CCOc1ccccc1C(=O)OCC(=O)Nc1ccc(OC(F)F)cc1	CYP2C19 inh 55
COC(=O)c1nc(NC(=O)C(C)(C)C)n[nH]1	none
CN(CC(=O)N1CCCC1)S(=O)(=O)c1cc(Cl)ccc1Cl	CYP2C9 activ 2.4
Fc1ccccc1COc1ccc(Br)cc1CNCc1ccncc1	CYP2C9 inh 84, PostGolgi ctrl 97, CYP2C19 inh 99, PostGolgi yeast 99
CCOC(=O)CCc1c(C)c2ccc(OCc3nn[nH]n3)cc2oc1=O	CYP2C9 inh 71.3
COc1cc(NC(=O)CC2NCCNC2=O)cc(OC)c1 (configuration not stated)	none
Cc1c(Cl)cccc1N1C(=O)c2ccccc2C1=O	none
O=c1cc(-c2ccc3c(c2)OCO3)oc2ccccc12	none
O=C(CSc1ncc(-c2ccc(F)cc2)[nH]1)Nc1cccc(O)c1	CYP2C19 inh 50.7
CN1CC(=O)N(C)c2ncn(Cc3ccccc3)c2C1=O	none
COc1ccc2[nH]c(=O)c(CN(C3CCCCC3)C(c3nnnn3Cc3ccco3)C(C)C)cc2c1 (configuration not stated)	CYP2C9 inh 95, CYP2C19 inh 60
O=C(NCc1ccncc1)Nc1ccc(Cl)cc1Cl	CYP2C9 inh 83.3, CYP2C19 inh 90.1
N#Cc1c(-c2ccccc2)ccn(Cc2ccc(Cl)cc2)c1=O	CYP2C9 inh 54
Cc1ccc(C)c(S(=O)(=O)c2c(N)n(/N=C/c3ccco3)c3nc4ccccc4nc23)c1	CYP2C9 inh 86, CYP2C19 inh 63
O=S1(=O)N=C2CCCCCN2C(c2ccncc2)N1 (configuration not stated)	none
Cc1ccc(CCNC(=O)CN(C)S(=O)(=O)c2ccc3c(c2)c(=O)n(C)c(=O)n3C)cc1	none
COc1ccc2nc(SCC(=O)Nc3ccc(S(=O)(=O)N4CCCC4)cc3)c(C#N)cc2c1	CYP2C9 inh 91, PostGolgi ctrl 33
CCn1nc(C)c(/C=C2\CCCC3=C2OC(N)=C(C#N)C3c2c(C)nn(CC)c2C)c1C (configuration not stated)	none
CN(CCNC(=O)c1cn(C)c2ccc(S(=O)(=O)N(C)C)cc2c1=O)CCc1ccccc1	none
CCc1cccc2c(C#N)cn(CC(=O)NCCOC)c12	none
OCCNc1nc2ccc(Cl)cc2[nH]1	none
O=C(CSc1nnc(-c2cccs2)n1Cc1ccco1)Nc1ccc2c(c1)OCO2	CYP2C9 inh 63
O=C(Nc1nnc(C2CC2)s1)c1ccncc1	CYP2C9 inh 55.8
CCN1C(=O)/C(=C\c2ccco2)C(C(=O)OC)=C1C	none
